Source: PubChem BioAssay (NCATS)
Records with an inconclusive call do not appear. The source made the active and inactive calls. Calls come from the whole dose curve; as a rule, active = well fitted inhibition curve with a large enough effect; inconclusive = small, poorly fitted or top-dose-only effect; inactive = no such curve, though single readings can be large or run the other way.

Assay: qHTS Screen of the MIPE 4.0 Collection Against Ewings Sarcoma (TC32) (AID 1259256); note: nearly all actives have a fitted effect of over 45% in size
Details: TC32 Ewing sarcoma viability, CellTiter-Glo, 48 h; series mostly up to 45.8 µM
Text: There is a large unmet medical need for treatments for Ewing sarcoma, a pediatric sarcoma. We sought to identify compounds that inhibited Ewing sarcoma cells in vitro with the goal to then test promising drugs in two drug combinations in vitro to look for synergistic drug combinations. Promising combinations would then proceed to additional validation, including in vivo testing.
Using the NCATS developed oncology compound library called the Mechanism of Interrogation Plate (MIPE), four Ewing sarcoma cell lines were evaluated (TC32, TC71, RDES, EW8). Compounds, in a 12-point titration series, were incubated with cells for 48 hours and the read out was cell viability (CellTiter-Glo from Promega). These initial experiments were used to select appropriate concentrations of each single agent for subsequent two-drug matrix combinations such that the concentrations in the matrices would span both activity and non-activity.
Cells, in the log phase of growth, were seeded in 5 uL of RPMI plus 5% FBS, […] L-glutamine, 100 U/ml penicillin and 100 ug/ml streptomycin into 1536-well solid-bottom white tissue culture treated Greiner Bio One Plates (789173-F) using a MultiDrop Combi (Thermofisher Scientific) dispenser and a small sterile cassette. One column was media alone to be used as a :"no cells" control. The plates were then covered with sterilized stainless steel gasketed lids from Kalypsys. After allowing cells to attach for 4 hours, 23 nL of test compound or control (negative control DMSO and positive control 9.2 uM Bortezomib-final) were added from a 1536-well polypropylene compound source plate to each well using a 1536 head pin tool from Kalypsys. Cells were then incubated for 48 hours at 37C, 95% relative humidity and 5% CO2. After 48 hours, plates were removed from the incubator and 3 uL of CellTiter-Glo (Promega) was added using an Aurora Flying Reagent Dispenser Bioraptor. Plates were incubated at room temperature for 10 minutes prior to reading the luminescence on the Viewlux (PerkinElmer). The relative luciferase units are used to calculate the percent activity using the activity of DMSO in the cells and no cells columns for normalization of no inhibition and full inhibition respectively.
Potency is the fitted concentration of half-maximal effect.

| SMILES | Potency |
| --- | --- |
| CC(C)c1c(C(=O)Nc2ccccc2)c(-c2ccccc2)c(-c2ccc(F)cc2)n1CC[C@H](O)C[C@@H](O)CC(=O)O | 3.72 µM (active) |
| COc1cc([C@@H]2c3cc4c(cc3[C@@H](O[C@@H]3O[C@@H]5CO[C@@H](C)O[C@@H]5[C@H](O)[C@@H]3O)[C@H]3COC(=O)[C@H]23)OCO4)cc(OC)c1O | inactive |
| C[C@@H](O[C@H]1OCCN(Cc2n[nH]c(=O)[nH]2)[C@@H]1c1ccc(F)cc1)c1cc(C(F)(F)F)cc(C(F)(F)F)c1 | 16.6 µM (active) |
| C[C@H]1O[C@@H](n2cc(F)c(=O)[nH]c2=O)[C@H](O)[C@H]1O | 9.35 µM (active) |
| Cc1ccccc1C(C(=O)NC1CCCCC1)N(C(=O)CNc1ccc(C#N)cc1)c1cccc(F)c1 (stereo not given) | inactive |
| O=C(Nc1cccc(C(F)(F)F)c1)Nc1cc(S(=O)(=O)NC2CC2)ccc1-c1ccsc1 | 18.7 µM (active) |
| CN(C(Cc1ccc(OS(=O)(=O)c2cccc3cnccc23)cc1)C(=O)N1CCN(c2ccccc2)CC1)S(=O)(=O)c1cccc2cnccc12 (stereo not given) | 16.6 µM (active) |
| C[C@]12CC[C@@H]3c4ccc(O)cc4CC[C@H]3[C@H]1[C@@H](O)[C@@H](O)[C@H]2O | inactive |
| COc1ccc(Cn2ccc3ccc(C(=O)NO)cc32)cc1 | 11.8 µM (active) |
| CN1CCc2c(n(Cc3ccc(C(=O)NO)cc3)c3ccccc23)C1 | 13.2 µM (active) |
| OC(c1cc(C(F)(F)F)nc2c(C(F)(F)F)cccc12)C1CCCCN1 (stereo not given) | 26.4 µM (active) |
| Cc1ccc(NC(=O)c2ccc(CN3CCN(C)CC3)cc2)cc1Nc1nc(-c2cccnc2)cs1 | 26.4 µM (active) |
| O=[N+]([O-])c1ccc(Nc2ccccc2-c2ccccc2)c2nonc12 | inactive |
| CC(C)n1c(C=C[C@H](O)C[C@H](O)CC(=O)O)c(-c2ccc(F)cc2)c2ccccc21 | 2.35 µM (active) |
| CNC1[C@H](O)C(O[C@@H]2C(O)C(O[C@H]3O[C@H]([C@@H](C)NC)CC[C@H]3N)[C@@H](N)C[C@H]2N)OC[C@]1(C)O (stereo not given in full) | inactive |
| N#Cc1ccc(Oc2ccc3c(c2)COB3O)cc1 | inactive |
| O=C(Nc1cccc(Cl)c1)Nc1ncc(CCNc2ncnc3ccsc23)s1 | 0.296 µM (active) |
| Cc1ccc2c(c1)C(=O)[C@]1(O)CCN(c3ccccc3)C1=N2 | inactive |
| Cc1cn([C@@H]2C[C@@H](O)[C@H](CO)O2)c(=O)[nH]c1=O | inactive |
| Cn1c(=O)c(Oc2ccc(F)cc2F)cc2cnc(NC3CCOCC3)nc21 | inactive |

| SMILES | Potency |
| --- | --- |
| Clc1ccc(C2(c3ccc(-c4cn[nH]c4)cc3)CCNCC2)cc1 | 20.9 µM (active) |
| NS(=O)(=O)c1ccc(Nc2nc(OCC3CCCCC3)c3[nH]cnc3n2)cc1 | 16.6 µM (active) |
| Cc1nc(NC(=O)N2CCC[C@@H]2C(N)=O)sc1-c1csc(C(C)(C)C)n1 | 6.62 µM (active) |
| Cc1cnc(Nc2cccc(CN3CCOCC3)c2)nc1Nc1cccc(S(=O)(=O)NC(C)(C)C)c1 | 1.87 µM (active) |
| C=CC[N+]1([C@H]2C[C@H]3[C@@H]4CC[C@H]5C[C@H](O)[C@@H](N6CCOCC6)C[C@]5(C)[C@@H]4CC[C@]3(C)[C@H]2OC(C)=O)CCCC1 | inactive |
| CN1CC(=O)N2C(Cc3c([nH]c4ccccc34)[C@H]2c2ccc3c(c2)OCO3)C1=O (stereo not given in full) | inactive |
| C[C@H]1COC2=C1C(=O)C(=O)c1c2ccc2c1CCCC2(C)C | 23.5 µM (active) |
| CCCCC(C)(C)[C@H](O)C=C[C@H]1[C@H](O)CC(=O)[C@H]1CC=CCCCC(=O)O | 23.5 µM (active) |
| COC(=O)N1CCN(Cc2cccc(NC(=O)Nc3ccc(C)nc3)c2F)CC1 | inactive |
| COc1nccc(-c2c(-c3ccc(F)cc3)ncn2C2CCNCC2)n1 | 16.6 µM (active) |
| O=C1C(CCC(O)c2ccc(F)cc2)C(c2ccc(O)cc2)N1c1ccc(F)cc1 (stereo not given) | inactive |
| c1ccc(-c2oc3ncnc(NC[C@@H]4CCCO4)c3c2-c2ccccc2)cc1 | 20.9 µM (active) |
| O=C1C(c2c(O)[nH]c3ccccc23)=Nc2ccccc21 | 29.6 µM (active) |
| CC1CNc2c(cccc2S(=O)(=O)N[C@@H](CCCN=C(N)N)C(=O)N2CC[C@@H](C)C[C@@H]2C(=O)O)C1 (stereo not given in full) | 14.8 µM (active) |
| COc1ccc(C=CC(=O)Nc2ccccc2C(=O)O)cc1OC | inactive |
| C[C@]12CCC3=C4CCC(=O)C=C4CC[C@@H]3[C@H]1CC[C@@]2(O)CC#N | inactive |
| C[C@@H](NC(=O)c1ncnc(N)c1Cl)c1ncc(C(=O)Nc2cc(C(F)(F)F)c(Cl)cn2)s1 | 23.5 µM (active) |
| CC[C@]1(O)C[C@H]2CN(CCC3=c4ccccc4=N[C]3[C@@](C(=O)OC)(c3cc4c(cc3OC)N(C)[C@H]3[C@@](O)(C(N)=O)[C@H](O)[C@]5(CC)C=CCN6CC[C@]43[C@@H]65)C2)C1 | inactive |
| CNC(=O)c1ccc2c(C(=Nc3cccc(CN(C)C)c3)c3ccccc3)c(O)[nH]c2c1 | inactive |
| CNC(=O)[C@H](CC1=CN=C2C=CCC=C12)NC(=O)[C@@H](CC(=O)NO)CC(C)C | inactive |
